Results reported in PubChem BioAssay AID485346 (Sanford-Burnham Center for Chemical Genomics, 2010).
Out of some 330,000 compounds screened, about 10,000 (3%) were called active. The sample holds actives, similar compounds and a random draw of the others, so the mix is not that of the screen. A number with no mark means an inactive call.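 Rule for the calls: active = inhibition of at least 50% at 8 µM in the primary screen; inactive = the rest.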

molecular target: Protein Mdm4 (Homo sapiens) + E3 ubiquitin-protein ligase Mdm2 (Homo sapiens) (UniProt O15151+Q00987); assay: disruptors of Mdm2/MdmX RING complex – cell-based, luminescence, split luciferase, SaOS-2, uHTS, primary screen (AID 485346); settings: SaOS-2 split-luciferase Mdm2/MdmX complementation, at 8 µM, stronger effect = higher value
Sequence (O15151 whole entry, looked up): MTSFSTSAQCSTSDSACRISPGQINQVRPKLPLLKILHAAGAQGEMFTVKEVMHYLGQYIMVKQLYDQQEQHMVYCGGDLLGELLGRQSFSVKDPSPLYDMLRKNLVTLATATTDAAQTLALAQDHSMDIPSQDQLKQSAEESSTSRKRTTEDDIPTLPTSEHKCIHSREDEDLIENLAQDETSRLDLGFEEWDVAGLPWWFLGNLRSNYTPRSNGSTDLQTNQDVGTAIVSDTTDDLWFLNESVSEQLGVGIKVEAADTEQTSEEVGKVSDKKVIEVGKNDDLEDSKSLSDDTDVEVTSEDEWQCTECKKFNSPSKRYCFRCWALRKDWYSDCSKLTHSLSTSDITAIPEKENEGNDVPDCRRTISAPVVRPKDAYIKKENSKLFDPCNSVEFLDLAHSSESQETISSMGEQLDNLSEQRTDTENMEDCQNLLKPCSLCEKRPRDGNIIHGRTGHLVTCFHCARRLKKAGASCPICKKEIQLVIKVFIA
Sequence (Q00987 whole entry, looked up): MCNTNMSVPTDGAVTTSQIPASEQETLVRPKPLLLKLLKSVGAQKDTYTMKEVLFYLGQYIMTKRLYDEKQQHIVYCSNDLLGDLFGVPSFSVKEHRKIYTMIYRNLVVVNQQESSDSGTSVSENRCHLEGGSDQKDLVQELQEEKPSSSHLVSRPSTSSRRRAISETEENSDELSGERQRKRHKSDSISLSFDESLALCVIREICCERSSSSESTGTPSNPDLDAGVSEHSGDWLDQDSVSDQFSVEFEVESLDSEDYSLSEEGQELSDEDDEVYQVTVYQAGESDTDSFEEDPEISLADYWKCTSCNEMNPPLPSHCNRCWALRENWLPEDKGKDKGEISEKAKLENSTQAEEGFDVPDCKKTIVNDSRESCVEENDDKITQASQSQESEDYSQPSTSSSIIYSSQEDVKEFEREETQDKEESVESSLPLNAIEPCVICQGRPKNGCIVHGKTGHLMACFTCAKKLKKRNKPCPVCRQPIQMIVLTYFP

| Structure (SMILES) | inhibition |
| --- | --- |
| O=C(N[C@H]1C/C=C\C(c2ccc(F)cc2)N(Cc2ccccc2)C(=O)C1)OCC1c2ccccc2-c2ccccc21 (some centres undefined) | 20.2% |
| COc1cccc2[nH]c(C(=O)NCCc3ccccc3)cc12 | -35.8% |
| Cc1ccc(NN=Nc2nc3c([nH]2)c(=O)n(C)c(=O)n3C)cc1 | -16.4% |
| O=C(CN1CCN(S(=O)(=O)c2ccc3ccccc3c2)CC1)NC(=O)NC1CCCCC1 | 40.4% |
| COC(=O)c1ccc(C2C3=C(Nc4nnnn42)c2ccccc2OC3)cc1 (centres undefined) | 14.2% |
| Cc1cc(O)c(C(=O)/C=C/c2c(F)c(F)c(F)c(F)c2F)c(=O)o1 | 8.23% |
| NS(=O)(=O)c1cccc(NC(=O)COC(=O)c2cc([N+](=O)[O-])ccc2N2CCCC2)c1 | 17.6% |
| COC(=O)CCC(=O)N1CCCC(CO)(Cc2ccccc2)C1 (centres undefined) | -73.8% |
| Cc1cc([N+](=O)[O-])nn1CC(=O)Nc1ccc(Cc2ccncc2)cc1 | 2.13% |
| COc1ccc(C(C#N)N2N=C(C)CC2(C)C)cc1 (centres undefined) | -22.4% |
| Cc1ccc(OCCOCCOc2ccc(Br)cc2/C=N\NC(=O)c2ccncc2)cc1 | 59.9% (active) |
| CCN(CC)S(=O)(=O)c1ccc(NC(=O)c2cccnc2Cl)c(NC(=O)c2cccnc2Cl)c1 | 94.7% (active) |
| Cc1csc2ncc(C(=O)N(Cc3ccccc3)c3ccccn3)c(=O)n12 | 0.705% |
| O=C(NCCN1CCOCC1)c1cc(Sc2cccc(Cl)c2)nc2ccccc12 | -2.97% |
| COc1ccc(CN2CCN(C(=O)c3cc(C4CC4)nn3-c3ccccc3)CC2)cc1F | 12.7% |
| CCn1c(SCC(=O)Nc2cc(C)ccc2C)nnc1-c1cnccn1 | -18.6% |
| Cc1cccc(-n2ncc(Cl)c(Cl)c2=O)c1 | 100% (active) |
| O=C(/C=C/c1ccccc1)Nc1nnc(SCC(=O)c2ccc3ccccc3c2)s1 | 69.7% (active) |
| COc1ccc(-c2c(-c3ccc(OC)cc3O)nc(C)nc2C(F)(F)F)cc1 | 8.07% |
| Cc1ccc(Cn2c(=N)c(S(=O)(=O)c3ccc(C)cc3)cc3c(=O)n4ccccc4nc32)cc1 | 21.6% |
| CCCc1nc(NCc2ccc3c(c2)OCO3)c2nnn(Cc3ccccc3Cl)c2n1 | 75.2% (active) |
| COc1ccc(-c2nnc(SCC(=O)c3ccc4c(c3)OCCO4)o2)cc1 | 17.3% |
| CCCCN(CCCC)CCC(O)c1cc2c(Cl)cc(Cl)cc2c2cc(C(F)(F)F)ccc12 (centres undefined) | 60.8% (active) |

| Structure (SMILES) | inhibition |
| --- | --- |
| O=C(NCCCN1CCOCC1)c1cnn2c(-c3ccccc3)cc(-c3ccccc3)nc12 | 37.7% |
| CCOC(=O)Nc1ccc2c(c1)N(C(=O)CCN1CCN(CCO)CC1)c1ccccc1CC2 | -8.36% |
| COC(=O)N(NC(=O)C(O)(C(C)C)C(C)C)c1ccccc1 | -17.3% |
| COc1ccc2sc(-c3ccc(S(C)(=O)=O)cc3)c(C#Cc3cncn3C)c2c1 | 69.9% (active) |
| C=CCN1C(=O)C(O)(CC(=O)c2ccccn2)c2ccccc21 (centres undefined) | -5.9% |
| Cc1ccc(C(=O)O)cc1N1C(=O)CCCC1=O | -17.1% |
| CCOc1cc(N2CCOCC2)c(OCC)cc1NC(=O)COc1cccc(Cl)c1 | -4.41% |
| COc1ccc(Cl)cc1C(=O)NNC(=O)c1nc2nc(C)cc(C)n2n1 | 8.57% |
| CCCCn1c(N)c(N(CCOC)C(=O)CSCC(=O)Nc2cccc(C)c2)c(=O)[nH]c1=O | -8.54% |
| O=S(=O)(NCc1cccnc1)c1ccc(Br)s1 | 1% |
| COc1ccccc1NC(=O)CCC(=O)N1CC(C)Oc2ccc(C)cc21 (centres undefined) | 13.9% |
| COc1ccc(S(=O)(=O)N2CCN(CC(=O)NCC3(N4CCOCC4)CCCCC3)CC2)cc1 | -0.077% |
| Cc1cccn2c(=O)c3cc(C(=O)NCC4CCCO4)c(=N)n(Cc4ccc(F)cc4)c3nc12 (centres undefined) | 19.6% |
| O=C(NCc1ccccc1)C1=C[C@@H](C2CCCCC2)C[C@@H](OCc2ccc(CO)cc2)O1 | 55.5% (active) |
| Cc1ccc(-n2c(SCC(=O)NCc3ccc4c(c3)OCO4)nnc2-c2cccnc2)c(C)c1 | 1.7% |
| CCOc1ccccc1N1CCN(C(=O)COc2ccc3c(C)cc(=O)oc3c2)CC1 | 18.6% |
| CCc1ccc(NC(=O)C(C)OC(=O)/C=C/c2cccc([N+](=O)[O-])c2)cc1 (centres undefined) | -11% |
| Cc1cccc(CS(=O)(=O)c2ncc(Cl)c(C(=O)Nc3ccc(F)cc3)n2)c1 | 82.1% (active) |
| COc1cc(OC)cc(C(=O)NC(=S)N2CCN(c3ccc(C(F)(F)F)cc3[N+](=O)[O-])CC2)c1 | 17.3% |
| COCCCNc1nc2c(-c3cccc(C)c3)nnn2c2ccc(Cl)cc12 | 55.3% (active) |
| CC1C(=O)NC(=O)C1c1ccccc1 (centres undefined) | 10.9% |
| CCCN1CCN(C(=O)CCCNC(=O)c2ccc(Cl)cc2)CC1 | -0.622% |
| O=C(C1CC(=O)N(C2CCCC2)C1)N1CCN(c2cccc(C(F)(F)F)c2)CC1 (centres undefined) | 4.03% |

| Structure (SMILES) | inhibition |
| --- | --- |
| COc1ccc(C#Cc2c(-c3ccc(OC)cc3)oc3ccc(-c4ccc5c(c4)OCO5)cc23)cc1 | -2.23% |
| CCc1ccccc1NC(=O)[C@@H]1CCC(=O)N1C1OC(=O)c2c1ccc(OC)c2OC (some centres undefined) | 18.1% |
| CCOc1cc(CNCc2ccccn2)ccc1OCC(=O)NC(C)(C)C | -2.81% |
| Cc1nc(N2CCN(c3ccccn3)CC2)c2c(C)c(C(=O)Nc3ccc(F)cc3)sc2n1 | 35.2% |
| O=C(C1=C[C@H](c2coc3ccccc3c2=O)C[C@H](OCc2ccc(CO)cc2)O1)N1CCN(Cc2ccccc2)CC1 | 8.82% |
| COc1ccc(CNC(=O)CN(C(=O)c2csnn2)c2cnc3ccccc3c2)cc1 | 12.6% |
| CCOC(=O)C1=C(C)N=c2s/c(=C\C(=O)OC)c(=O)n2C1c1ccc(OC)cc1 (centres undefined) | 12.2% |
| NC(N)=Nc1nc(-c2ccccc2)c2cc(Cl)ccc2n1 | 97.4% (active) |
| CCOc1ccc(/C=N/NC(N)=S)cc1 | 10.2% |
| O=C(CCNC(=O)c1ccccc1Cl)NCc1ccco1 | 2.16% |
| Cc1ccc(C(=O)Nc2nnc(-c3ccncc3)s2)o1 | -5.65% |
| O=C1CSc2ccc(S(=O)(=O)NCc3ccccc3)cc2N1 | -3.1% |
| COc1cccc(CNCCc2c[nH]c3ccccc23)c1OCc1ccccc1F | 92.8% (active) |
| CCOC(=O)C1CSC(CC(=O)Nc2ccc(OCC)cc2)C(=O)N1 (centres undefined) | 9.79% |
| NC(=O)CC(NC(=O)Cc1ccc(Br)cc1)c1ccc(NC2CC3CCC2C3)c([N+](=O)[O-])c1 (centres undefined) | 9.79% |
| Fc1ccccc1/C=C1\CCCC2=C1Nc1ncnn1C2c1ccccc1F (centres undefined) | 98.8% (active) |
| CC(C)C[C@H](NC(=O)Nc1cccc(C(F)(F)F)c1)C(=O)O | 29.7% |
| COC(=O)c1cc(NC(=O)c2nn(C)c(=O)c3ccccc23)cc(C(=O)OC)c1 | 51.2% (active) |
| Cc1cc(C)nc(N/N=C/c2c(CO)cnc(C)c2O)n1 | 27.1% |
| CCO[C@@H]1OC(C(=O)NCc2nc3ccccc3[nH]2)=C[C@H](C2CCCCC2)[C@H]1CCCO | 18.5% |
| Cc1ccc(NC(=S)NC(NC(=O)Cc2cccc3ccccc23)C(Cl)(Cl)Cl)cc1 (centres undefined) | 79.8% (active) |
| O=C(Nc1cccc2cccnc12)c1cccc(Cl)c1 | -3.29% |
| CCCN(CCC)C(=S)Nc1cc(C(=O)OC)ccc1C(=O)OC | 9.38% |

| Structure (SMILES) | inhibition |
| --- | --- |
| Cc1ccc(CC(=O)Nc2ccc(OC(F)F)c(Cl)c2)cc1C | 15.9% |
| CCCCNC(=O)C(C)N(CCN(C)C)C(=O)CCCCCN1C(=O)NC(c2ccc(Cl)cc2)C(C(=O)OCc2ccccc2)=C1C (centres undefined) | 97.4% (active) |
| Cc1nc(Cl)cc(N/N=C/c2ccccc2)n1 | -5.97% |
| NC(=O)c1nsc(C(=O)N(CC(=O)NCc2ccc(F)cc2)Cc2ccco2)c1N | 9.54% |
| Cc1cc([N+](=O)[O-])nn1CCCC(=O)Nc1cccnc1Cl | 21.4% |
| COc1ccc(CCNC(=O)/C(C#N)=C2\N=C(NC(=O)c3cccs3)c3ccccc32)cc1 | -11.7% |
| N#Cc1ccc(C(=O)Nc2nc(-c3cccs3)c(C(=O)C(F)(F)F)s2)cc1 | 83.2% (active) |
| COCCCC1CCN(C(=O)C2CCC(=O)N(C3CCCCCC3)C2)CC1 (centres undefined) | 27.9% |
| CC1=C(C(N)=O)C(c2ccc3c(c2)OCO3)n2nc(-c3cccc(C)c3)nc2N1 (centres undefined) | 7.35% |
| O=C(COC(=O)C1CC2C=CC1C2)Nc1ccccc1 (centres undefined) | -11.4% |
| Cc1noc(NS(=O)(=O)c2ccc(NC(=O)c3oc4ccc(F)cc4c3C)cc2)c1C | -34% |
| COc1ccc(S(=O)(=O)N(CC(=O)N/N=C/c2ccccc2C(=O)O)c2ccccc2OC)cc1 | -6.42% |
| Cc1cccc(NC(=O)C(C)SCc2ccccc2)c1 (centres undefined) | 0.19% |
| C=CCNCCCCOc1ccccc1 | -9.48% |
| Cc1ccc2sc(N(CCN(C)C)C(=O)/C=C/c3cccs3)nc2c1C | 52.3% (active) |
| Cc1ccc(C(C)C)cc1OCC(=O)Nc1ccccc1N1CCCC1 | 28.7% |
| Nc1nc(COC(=O)CCC(=O)c2ccc(Cl)cc2)nc(Nc2ccccc2)n1 | -9.75% |
| COC1=C(N2CCOCC2)C(=O)c2ccccc2C1=O | 17.1% |
| COc1ccc(C/C(C)=N/NC(=O)c2ccncc2)cc1 | -14.9% |
| COc1ccc(C(=O)OCC(=O)c2cc(C)n(CC3CCCO3)c2C)cc1[N+](=O)[O-] (centres undefined) | 2.69% |
